# Source: PubChem BioAssay
# SW480 rerep: induces DNA re-replication in SW480 colon adenocarcinoma cells; hit rate 1.8% among 340,000; SW480 DNA re-replication, Hoechst DNA content imaging, 48 h; Potency, µM (highest dose often 46.1 µM), without a hit: at the highest dose re-replication activation, actives largely listed as activators; AID 624297; further: potency means the concentration at half of the fitted maximal effect; % of control where 0% means no effect; nearly all actives have a fitted effect of over 55% in size
#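 Readout is total intensity of Hoechst-stained nuclei, excited at 405 nm and collected at 500-530 nm. Compound treatment lasted 48 hr at 37 C in 5% CO2 before staining.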
# ATXN viability: cell viability loss in ATXN counter-screen; hit rate 0.49% among 400,000; Potency, µM (doses to about 56.7 µM), usual class: cytotoxic; S2 cells (HEK-293 line with an ATXN2-luciferase reporter) viability, CellTiter-Fluor protease fluorescence, 24 h; further: potency means the concentration at half of the fitted maximal effect; nearly all actives have a fitted effect of over 40% in size
# PINK1 expr mod: PINK1 expression modulation; PINK1 immunofluorescence, high-content cytometry, 24 h; hit rate 0.2% among 410,000; Potency, µM (titrated, usually from 76.6 µM), for inactives: at the top dose activation (PINK1 increase), most hits filed as activators; AID 624263; active means well fitted activation curve with a large enough effect; inconclusive means small, poorly fitted or top-dose-only effect; cell line not stated here; further: potency means the concentration at half of the fitted maximal effect; % of control where 0% means no effect; nearly all actives have a fitted effect of over 65% in size
#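 A stable cell line was treated with compounds at 5 concentrations for 24 hours, with CCCP as control. PINK1 levels and mitochondrial localization were measured by immunofluorescence with mitochondrial, cell and nuclear markers after fixation, read by laser-scanning cytometry.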
# MCF10A rerep: induces DNA re-replication in MCF 10a normal breast cells; MCF 10A DNA re-replication, Hoechst nuclear intensity, 48 h; hit rate 2.9% among 350,000; AID 624296; Potency, µM (highest dose often 46.1 µM), for the others: at the highest dose activity, positive = re-replication, actives largely listed as activators; further: potency means the concentration at half of the fitted maximal effect; % of control where 0% means no effect; nearly all actives have a fitted effect of over 50% in size
# ATXN2 expr inh: reduces ATXN2 reporter expression in HEK-293 cells. HEK-293 ATXN2-luciferase reporter, luminescence, 24 h. Potency, µM (highest dose often 57 µM), without a hit: top-dose activity change, negative = inhibition, hits mostly inhibitors. hit rate 0.72% among 360,000; further: potency means the concentration at half of the fitted maximal effect; on the % scale 0 is the no-effect control and ±100 the full control effect; nearly all actives have a fitted effect of over 55% in size
#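 ATXN2-luciferase reporter cells (luciferase flanked by upstream and downstream ATXN2 gene portions) were treated 24 h at 37 °C with compounds at up to 57 uM. SteadyGlo luminescence gave expression; GF-AFC fluorescence gave viability.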
# IL1B secr inh: inhibitors of inflammasome signaling (IL-1 beta secretion); THP-1 LPS/ATP IL-1B secretion, AlphaLISA, 16 h; hits give low values; activity change, % at 57.5 µM; hit rate 4.7% among 360,000; AID 743279; in the data active means activity change below about -50%; inconclusive means mostly about -30% to -49%; further: on the % scale 0 is the no-effect control and ±100 the full control effect
#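 Secreted IL-1B measured by AlphaLISA bead assay after 16 h compound exposure of THP-1 cells; compounds (final up to 57.5 uM) added 1 h before LPS (250 ng/mL) and ATP (1.25 mM) stimulation; lower signal means less secretion.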
# Numbers without * were called inactive; i = inactive; ? = inconclusive; / = no result given; [ ] = dose if it differs, or a comment. A selection: hits, their analogues and other compounds. The true share with any hit is near 7.1%. Unless noted, the call rests on the fitted dose curve; in most records, active means well fitted curve in the direction sought with a large enough effect; inconclusive means small, poorly fitted or top-dose-only effect, or another doubt; inactive means no such curve, though single readings can be large; an effect the other way counts as inactive or inconclusive.
SMILES,SW480 rerep,ATXN viability,PINK1 expr mod,MCF10A rerep,ATXN2 expr inh,IL1B secr inh
COc1cccc(NC(=O)c2cc(-c3cccnc3)nc3c(Cl)cccc23)c1,16%,i,18%[38.3 µM],?,-19%,-7
O=C(CNC(=O)c1ccc(Br)o1)NCc1ccc(Cl)cc1,?,i,1%,26µM*,-4%,4
C[C@@H](O)[C@H](N)C(=O)O,/,i,/,/,4%[25.6 µM],/
CC(C)NC(=O)C1CCN(C(=O)c2cc3sccc3n2Cc2ccc(F)cc2)CC1,3%,i,-1%[38.3 µM],-9%,?,-81*
COc1ccc(C(=O)Oc2cc3c4c(c2)C(C)=CC(C)(C)N4C(=O)C3=O)cc1OC,-1%,i,7%,-2%,7%,10
O=C(CCCCn1c(=O)c2ccccc2n(Cc2ccccc2Cl)c1=O)NCc1ccc2c(c1)OCO2,/,i,0%,/,2%,/
O=[N+]([O-])c1cc(-c2nc(-c3ccccc3)no2)ccc1NCc1cccnc1,/,i,0%,/,5%,/
COc1ccc(-n2c(SC(CN3CCCCC3)CN3CCCC3=O)nc3ccccc3c2=O)cc1 (configuration not stated),1%,i,3%,6%,5%,-52*
O=c1cc(CN2CCN(Cc3ccccc3)CC2)c2cc3c(cc2o1)CCC3,-1%,i,2%,1%,-8%,-69*
Oc1c(C(Nc2cccc(C(F)(F)F)c2)c2ccncc2)ccc2cccnc12 (configuration not stated),12µM*,/,5%,?,?,60
Cc1occc1C(=O)Nc1cccc(-c2nc(CNC(=O)c3ccc4ccccc4n3)c(C)o2)c1,/,?,1%,/,/,/
O=C(CSC1=NCCS1)Nc1nc2ccccc2s1,5%,i,-3%[38.3 µM],1%,48%,-74*
CC(C)Oc1ccc(CNS(=O)(=O)c2ccc3c(c2)C(C)(C)C(=O)N3C)cc1,/,i,4%,/,7%,/
CCN(CCCNC(=O)c1cc2c(=O)n(CC)c3ccccc3c2s1)c1ccccc1,/,i,6%,/,-5%,/
CCc1ccc2[nH]c(=O)c(CN(CCN(CC)CC)C(=S)NCc3ccco3)cc2c1,-31%,i,1%,6%,10%,-64*
CCCn1nc(NC(=O)c2ccco2)c2cc3cc(C)ccc3nc21,18µM*,/,3%,0%,18%,0
O=c1c2ccccc2nc(/C=C/c2cc(Br)ccc2O)n1CCO,?,i,-1%,15µM*,/,-98*
CC1(C)Cc2c(sc3nc(-c4cccs4)n(N)c(=O)c23)CO1,?,?,-1%[38.3 µM],?,-15%,-12
CN(C)c1nc(-c2ccccn2)nnc1-c1ccccc1,?,i,-1%,19%,8.9µM*,96
CCN(CC)CCN(C(=O)c1ccc2ccccc2c1)c1nc2cc3c(cc2s1)OCO3,?,i,25%,6%,-29%,?
CC(C)C[C@H]1CN(CCCC[C@@H]2CNC(=O)C(=O)N2CC2CCCCC2)C(=O)C(=O)N1CCc1ccc(O)cc1,/,i,0%,/,7%,27
O=[N+]([O-])c1ccc(CC(Cl)c2ccccn2)cc1 (configuration not stated),1%,i,1%,2%,25%,-50*
CCOC(=O)C1(CC2CC2)CCN(Cc2ccc(OC)cc2F)CC1,?,i,0%,?,-37%,-54*
CCOc1ccc(C(=O)c2oc3ccccc3c2NC(=O)Cc2coc3ccc(CC)cc23)cc1,/,i,0%,/,1%,/
C[C@H](CO)N1C[C@H](C)[C@@H](CN(C)Cc2ccc(Cl)c(Cl)c2)Oc2c(NC(=O)C3CCOCC3)cccc2C1=O,?,?,1%,-13%,0%,-14
COc1cc(=O)n2c(c1C(=O)NCc1nccs1)CCN(Cc1ccccc1F)CC2,/,i,-1%,/,/,/
O=C(c1ccco1)N1CCN(C(=O)c2cnn3c2NC(c2cccs2)CC3C(F)(F)F)CC1 (configuration not stated),-3%,i,20%[38.3 µM],6%,-15%,-15
Cc1ccc(S(=O)(=O)N2CCN(S(=O)(=O)N3CCC(C)CC3)CC2)cc1C,2%,i,10%,18µM*,-12%,-7
COc1ccc(-c2nc3ccccc3n2Cc2ccccc2)cc1,-5%,?,6%,6%,-37%,-1
